A short description of assay [1]: circadian clock period modulators, cell-based, LOPAC library, luminescence reporter (AID 2774).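 Further: values are relative to mean of DMSO wells on each plate.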 The conditions noted are these: circadian reporter cells, at 7 µM, actives lie on both sides.
Assay [2] is described as follows: enhancers of glutamate uptake in motor neurons, MN-1 cell line (AID 1612).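 Further: tested at 1 µM final; 0% = mean of DMSO vehicle wells on each plate; positive means more glutamate uptake than control and negative means less.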 The following applies: MN-1 motor neuron cells, stronger effect = higher value.
Assay [3] can be described thus: suppressors of polyglutamine aggregation in yeast, 75Q-TubH (AID 1616). The following applies: S. cerevisiae 75Q-TubH polyglutamine aggregation suppression; stronger effect = higher value.
Assay [4] is described as follows: hESC survival regulators, cell-based (AID 493140).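 Further: cells exposed to compounds for four days before counting.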 The conditions noted are these: human embryonic stem cell survival screen; stronger effect = higher value.
Assay [5] can be described thus: antimalarial activity against Dd2 strain (AID 2302;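 active means growth inhibition above 50% at the single 2 µM test dose, taken to imply half-maximal potency below 2 µM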;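 further: 0% = DMSO untreated growth and 100% = chloroquine plus artemisinin killed control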). The following applies: P. falciparum Dd2 in RBCs, LDH growth readout, 72 h; at 2 µM; stronger effect = higher value.
A short description of assay [6]: HepG2 cytotoxicity, primary screen, cytotoxicity control for P. falciparum antimalarial project, cell-based, ATP luminescence (AID 2303;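 active means inhibition above 50%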;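 further: 0% = DMSO wells and 100% = digitonin-killed cells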). The following applies: HepG2 viability, 24-48 h, at 10 µM, stronger effect = higher value.
In assay [7] the target is L-lactate dehydrogenase (Plasmodium falciparum (isolate CDC / Honduras)) (UniProt Q27743). The assay can be described thus: PfLDH activity inhibition – cell lysate, 3D7 strain, counter-screen for P. falciparum growth inhibition project (AID 2304).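 Further: 0% = vehicle and 100% = reference inhibitor.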 The conditions noted are these: P. falciparum 3D7 crude extract, LDH APAD/NBT absorbance; at 2 µM; stronger effect = higher value. Background: Counterscreens check selectivity or assay interference.
L-lactate dehydrogenase (Plasmodium falciparum (isolate CDC / Honduras)), sequence (Q27743 whole entry, looked up): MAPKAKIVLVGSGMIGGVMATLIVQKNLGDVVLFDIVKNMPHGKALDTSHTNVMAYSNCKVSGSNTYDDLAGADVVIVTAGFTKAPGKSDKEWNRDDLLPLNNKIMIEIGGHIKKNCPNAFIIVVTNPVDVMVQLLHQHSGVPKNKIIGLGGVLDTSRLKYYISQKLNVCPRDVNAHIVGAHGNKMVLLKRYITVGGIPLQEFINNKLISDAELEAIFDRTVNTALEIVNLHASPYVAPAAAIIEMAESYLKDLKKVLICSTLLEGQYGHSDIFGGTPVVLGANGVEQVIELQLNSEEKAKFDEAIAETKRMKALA

The nature of assay [8]: inhibition of 3D7 malaria parasite growth – strain 3D7 (AID 2306).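 Further: 0% = DMSO wells and 100% = chloroquine plus artemisinin control wells.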 The following applies: P. falciparum 3D7 erythrocytic growth, LDH absorbance, 72 h; at 2 µM; stronger effect = higher value.

From PubChem BioAssay come the findings set out here.

Calls of active or inactive are those of the source. Unless noted, how the calls were made is not given here.

For `Oc1ccc(C2CNCCc3c2cc(O)c(O)c3Cl)cc1` (stereo not given), the period change in assay [1] is 0.145 h (inactive).

Regarding `NCCS(=O)(=O)O`, the period change in assay [1] was -0.23 h (inactive).

Turning to `NC(=O)OCC(COC(N)=O)c1ccccc1`, the period change in assay [1] is -0.105 h (inactive).

`CCN(CC)CCNC(=O)c1ccc(NC(C)=O)cc1`: the period change in assay [1] was 0.01 h (inactive).

With `COC(=O)Nc1nc2ccc(Sc3ccccc3)cc2[nH]1`, the glutamate uptake change in assay [2] was -41.7%. Also, the aggregation suppression score in assay [3] amounted to 0.129. Besides, the survival in assay [4] is 0.833 (inactive).

Consider `CCCCCCCCNC(C)C(O)c1ccc(SC(C)C)cc1` (stereo not given), for which the glutamate uptake change in assay [2] is -7.34%. The same molecule displayed an aggregation suppression score in assay [3] of 0.0242. For the same molecule, the survival in assay [4] was 0.25 (inactive).

As for `CCOC(=O)c1ncn2c1CN(C)C(=O)c1cc(F)ccc1-2`, in assay [1], the period change is -0.15 h (inactive).

In general, inhibition refers to the drop in the measured response relative to a control, in per cent. With `CCCCc1ccc2nc(NC(=O)OC)[nH]c2c1`, the growth inhibition was 1% (inactive) in assay [5] and 98% (active) in assay [8]. Moreover, the inhibition in assay [6] was 26% (inactive); in assay [7] it was -3% (inactive). Further, in assay [4], the survival was 1 (inactive).

In the case of `O=C(OCC(O)CO)c1ccccc1Nc1ccnc2cc(Cl)ccc12` (stereo not given), in assay [2], the glutamate uptake change stood at 4.05%. Further, in assay [3], the aggregation suppression score was 0.893. The survival in assay [4] was 17.9 (inactive).

Take `CN1CCC[C@@H]1CCO[C@](C)(c1ccccc1)c1ccc(Cl)cc1`: the glutamate uptake change in assay [2] came to 65.2%. In assay [3], this molecule showed an aggregation suppression score of 0.9. Also, the survival in assay [4] was 6.33 (inactive).

Regarding `COc1cc2c(cc1OC)-c1cc(=Nc3c(C)cc(C)cc3C)n(C)c(=O)n1CC2`, the growth inhibition is 29% (inactive) in assay [5] and 92% (active) in assay [8]. In addition, the inhibition is 14% (inactive) in assay [6] and 0% (inactive) in assay [7]. Also, the period change in assay [1] was 0.41 h (inactive).

Regarding `CN(C)CC[C@@H](c1ccc(Cl)cc1)c1ccccn1`, the period change in assay [1] is -0.255 h (inactive).

With `NC1CCN(c2cccc(Cl)n2)CC1`, in assay [1], the period change was -0.02 h (inactive).

Consider `Cc1nc(N)nc(N)c1-c1ccc(Cl)c(Cl)c1`, for which the growth inhibition is -1% (inactive) in assay [5] and 95% (active) in assay [8]. For the same molecule, the inhibition was 66% (active) in assay [6] and 3% (inactive) in assay [7].

`O=C(Nc1cccc(C2=NCCN2)c1)Nc1cccc(C2=NCCN2)c1`: the growth inhibition in assay [5] is 99% (active); in assay [8] it was 98% (active). For the same molecule, the inhibition was 16% (inactive) in assay [6] and 7% (inactive) in assay [7].

With `O=C1N(c2ccccc2)c2ccccc2C1(Cc1ccncc1)Cc1ccncc1`, in assay [1], the period change was 0.25 h (inactive).

Consider `CCN(CC)C(C)CN1c2ccccc2Sc2ccccc21` (stereo not given), for which the glutamate uptake change in assay [2] amounted to 47.6%. Also, the aggregation suppression score in assay [3] was found to be 1.19. In assay [4], the survival is 4.08 (inactive).

With `COc1ccc(CCN2CCC(Nc3nc4ccccc4n3Cc3ccc(F)cc3)CC2)cc1`, the glutamate uptake change in assay [2] was 31.2%. This molecule also had an aggregation suppression score in assay [3] of 1.26. In addition, the survival in assay [4] was 1.58 (inactive).

Regarding `NC(=NCCCCCCN=C(N)/N=C(\N)Nc1ccc(Cl)cc1)/N=C(\N)Nc1ccc(Cl)cc1`, the glutamate uptake change in assay [2] is -13.4%. In assay [3], this molecule displayed an aggregation suppression score of 0.0711. In assay [4], the survival is 3.17 (inactive).

Turning to `CC(C(=O)O)c1ccc(CC2CCCC2=O)cc1` (stereo not given), the period change in assay [1] is -0.055 h (inactive).

As for `CC1=CC(=O)c2ccccc2C1=O`, the glutamate uptake change in assay [2] was -13.7%. Also, the aggregation suppression score in assay [3] was found to be 0.00728. In addition, the survival in assay [4] was 2.42 (inactive).

`CCN1CCC[C@H]1CNC(=O)c1cc(S(N)(=O)=O)ccc1OC`: the period change in assay [1] was -0.035 h (inactive).

On to `CC/C(=C(/CC)c1ccc(O)cc1)c1ccc(O)cc1`, for which the glutamate uptake change in assay [2] is -14.4%. The aggregation suppression score in assay [3] came out at 0.447. Moreover, in assay [4], the survival was 3.75 (inactive).

On to `CCCCC(CC)CN1CN(CC(CC)CCCC)CC(C)(N)C1` (stereo not given), for which the glutamate uptake change in assay [2] came out at 2.82%. Besides, the aggregation suppression score in assay [3] amounted to 0.306. Besides, the survival in assay [4] was 6.83 (inactive).

Take `CCOc1ccc2nc3cc(N)ccc3c(N)c2c1`: the growth inhibition in assay [5] was 70% (active); in assay [8], 98% (active). Further, the inhibition in assay [6] is 8% (inactive); in assay [7], 0% (inactive).

`C[C@H]1O[C@@H](n2cc(F)c(=O)[nH]c2=O)[C@H](O)[C@@H]1O`: the period change in assay [1] was -0.1 h (inactive).

With `COc1ccccc1OCC(O)CN1CCN(CC(=O)Nc2c(C)cccc2C)CC1` (stereo not given), the period change in assay [1] is 0 h (inactive).

For the molecule `CCCCOc1ccc(C(=O)CCN2CCCCC2)cc1`, the glutamate uptake change in assay [2] turned out to be 1.68%. In assay [3], the aggregation suppression score was determined as 1.27. Further, in assay [4], the survival is 4.92 (inactive).

For `CCCCCN(CCCCC)C(=O)C(CCC(=O)O)NC(=O)c1ccc(Cl)c(Cl)c1` (stereo not given), the period change in assay [1] is 0.13 h (inactive). For the same molecule, in assay [4], the survival is 1.92 (inactive).

In the case of `NC(N)=NC(=O)Cc1c(Cl)cccc1Cl`, in assay [1], the period change was 0.09 h (inactive). The survival in assay [4] was 7.33 (inactive).

Turning to `C[C@](N)(Cc1ccc(O)cc1)C(=O)O`, the period change in assay [1] is -0.34 h (inactive).

Turning to `C[C@@](Cc1ccc(O)c(O)c1)(NN)C(=O)O`, in assay [1], the period change was 0.03 h (inactive).

As to `CCOC(=O)C1=C[C@]2(CC)CCCN3CCc4c(n1c1ccccc41)[C@@H]32`, the period change in assay [1] is 0 h (inactive). The survival in assay [4] is 5.33 (inactive).
